This is an account of results in the supplement of paper PMC6522484.

± gives the standard deviation of the averaged measurements.

Test [1] relates to DLD1. Kind of test: cell viability (CellTiter-Glo) relative to plate median (fraction of plate median); higher = more viable cells. The conditions noted are these: 5 µM; treatment time 24 h; reporter: 7TFP. Summed up: (§1)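 After seeding in 384-well plates, colorectal cancer cell lines carrying stable lentiviral TCF/Wnt firefly luciferase reporters (7TFP or TCF4/Wnt) were left 24 h. Library compounds were then added at a final 5 µM for 24 h. A Tecan F500 reader measured firefly luciferase or CellTiterGlo luminescence on parallel plates, with each well normalised to the plate median by webcellHTS2 (additive, no log transformation), and two independent replicates averaged.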
(ATP-based viability assays read luminescence as a measure of living cells.)

The subject of a further test is HCT116. The test is described as above. Conditions: 5 µM; treatment time 24 h; reporter: TCF4/Wnt. The procedure, abridged:
as §1

Test [2] relates to SW480. Described as above. Conditions: 5 µM; treatment time 24 h; reporter: 7TFP. The procedure, abridged:
as §1

Test [3] deals with DLD1. Kind of test: TCF/Wnt firefly luciferase reporter signal relative to plate median (fraction of plate median); higher = higher Wnt reporter signal. Conditions: 5 µM; treatment time 24 h; reporter: 7TFP. The procedure, abridged:
as §1

Test [4] has as its system SW480. The description is as above. Conditions: 5 µM; treatment time 24 h; reporter: 7TFP. Summed up: as §1

In the case of `COc1ccc(C(=O)N2CCCC2=O)cc1`, the cell viability with DLD1 [1] stood at 1.01 ± 0.018; in the test with HCT116, 0.957 ± 0.025; in the test on SW480 [2], 1.045 ± 0.0071. Further, the “TCF/Wnt firefly luciferase reporter signal” value in the test with DLD1 [3] was determined as 1.08 ± 0.021; in the test with SW480 [4] it was 1.07 ± 0.014.
The matching figures for `O=C(O)CC[N+](=O)[O-]` [BOVINOCIDIN (3-nitropropionic acid)]: 0.951 ± 0.025, 1.05 ± 0.042, 0.986 ± 0.02, 1.01 ± 0.042 and 1.05 ± 0.1.
For the molecule `COC(=O)[C@H]1O[C@@H]2C[C@H]3O[C@@H](n4cnc5c(N)ncnc54)[C@H](OC)[C@H]3O[C@@]2(O)[C@@H](O)[C@@H]1O` [Herbicidin B], the cell viability is 0.988 ± 0.032 in the test on DLD1 [1], 1.04 ± 0.081 in the test with HCT116 and 1.05 ± 0.021 in the test with SW480 [2]. In addition, the “TCF/Wnt firefly luciferase reporter signal” value with DLD1 [3] stood at 0.857 ± 0.061; in the test on SW480 [4], 0.945 ± 0.051.
On to `CC(C)CC(N(C)C)C1(c2ccc(Cl)cc2)CCC1` (stereo not given), for which the cell viability in the test on DLD1 [1] stood at 0.917 ± 0.072; in the test with HCT116, 0.924 ± 0.013; with SW480 [2], 1.02 ± 0.042. Further, the “TCF/Wnt firefly luciferase reporter signal” value stood at 0.991 ± 0.042 with DLD1 [3] and 0.87 ± 0.073 in the test on SW480 [4].
For `CC(C)=CCOc1c2occc2cc2ccc(=O)oc12` the same measures were 1.03 ± 0.086, 0.997 ± 0.1, 1.01 ± 0.014, 1.12 ± 0.05 and 0.998 ± 0.16.
Regarding `O=[N+]([O-])c1cc([As](=O)(O)O)ccc1O`, the cell viability with DLD1 [1] came out at 1.07 ± 0.14; in the test on HCT116 it was 1.07 ± 0.14; in the test with SW480 [2] it was 1.075 ± 0.0071. Moreover, the “TCF/Wnt firefly luciferase reporter signal” value in the test with DLD1 [3] worked out at 1.01 ± 0.19; in the test with SW480 [4], 0.959 ± 0.1.
Take `CC(C)N(CCC(C(N)=O)(c1ccccc1)c1ccccn1)C(C)C` (stereo not given): the cell viability in the test with DLD1 [1] amounted to 0.914 ± 0.077; with HCT116 it was 0.964 ± 0.029; in the test on SW480 [2], 0.981 ± 0.011. Further, the “TCF/Wnt firefly luciferase reporter signal” value worked out at 1.16 ± 0.071 in the test with DLD1 [3] and 1.13 ± 0.014 with SW480 [4].
With `CC(C)Nc1nc(Cl)nc(NC(C)C)n1`, the values for the cell viability in the test on DLD1 [1], in the test with HCT116 and in the test with SW480 [2] were 1.02 ± 0.049, 0.952 ± 0.0014 and 0.949 ± 0.025, respectively. Besides, the “TCF/Wnt firefly luciferase reporter signal” value with DLD1 [3] is 0.973 ± 0.038; in the test with SW480 [4], 0.944 ± 0.018.
For `O=C1CC[C@@]2(O)[C@H]3Cc4ccc(O)c5c4[C@@]2(CCN3CC2CC2)[C@H]1O5` the same measures were 1.02 ± 0.093, 0.914 ± 0.19, 1.04 ± 0.035, 0.985 ± 0.12 and 1.03 ± 0.028.
Turning to `CCC12C=CCN3CC[C@@]4(c5ccc(OC)cc5N(C)[C@H]4[C@@](O)(C(=O)OC)[C@@H]1OC(C)=O)[C@@H]32` (stereo not given in full), the figures for the cell viability in the test on DLD1 [1], in the test with HCT116 and in the test on SW480 [2] were 0.975 ± 0.035, 0.953 ± 0.025 and 0.9915 ± 0.0021, respectively. Moreover, the “TCF/Wnt firefly luciferase reporter signal” value with DLD1 [3] was 0.857 ± 0.042; in the test with SW480 [4] it was 0.821 ± 0.021.
The matching figures for `c1ccc2nc(N3CCNCC3)ccc2c1`: 0.9935 ± 0.0092, 1.02 ± 0.081, 0.974 ± 0.025, 1.02 ± 0.15 and 0.932 ± 0.028.
The matching figures for `c1cc2c(cc1[C@H]1OC[C@H]3[C@@H]1CO[C@H]3c1ccc3c(c1)OCO3)OCO2`: 1.03 ± 0.014, 1.03 ± 0.13, 0.952 ± 0.068, 1.09 ± 0.064 and 0.932 ± 0.21.
For `CC(CC(C(N)=O)(c1ccccc1)c1ccccc1)N(C)C` (stereo not given) the same measures were 0.995 ± 0.022, 1.08 ± 0.035, 1.01 ± 0.026, 1 ± 0.014 and 1.01 ± 0.028.
On to `Cc1ccc(/N=C/N(C)/C=N/c2ccc(C)cc2C)c(C)c1`, for which the cell viability is 1.01 ± 0.021 in the test on DLD1 [1], 0.988 ± 0.074 in the test with HCT116 and 0.975 ± 0.036 in the test with SW480 [2]. Besides, the entries for the “TCF/Wnt firefly luciferase reporter signal” value in the test on DLD1 [3] and with SW480 [4] were 1.1 ± 0.057 and 0.927 ± 0.12, respectively.
